Out of some 340,000 compounds screened, about 1,300 (0.38%) were called active. What follows is part of a selection rich in actives, with near analogues and random picks from the rest. A number with no mark means an inactive call.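 How the source made its calls: active means maximum activity change below -70%; inconclusive means maximum activity change between -70% and -50%; inactive means maximum activity change above -50%.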
On the % scale 0 is the no-effect control and ±100 the full control effect.

Sequence of Voltage-gated inwardly rectifying potassium channel KCNH2 (Homo sapiens) (Q12809 whole entry, looked up): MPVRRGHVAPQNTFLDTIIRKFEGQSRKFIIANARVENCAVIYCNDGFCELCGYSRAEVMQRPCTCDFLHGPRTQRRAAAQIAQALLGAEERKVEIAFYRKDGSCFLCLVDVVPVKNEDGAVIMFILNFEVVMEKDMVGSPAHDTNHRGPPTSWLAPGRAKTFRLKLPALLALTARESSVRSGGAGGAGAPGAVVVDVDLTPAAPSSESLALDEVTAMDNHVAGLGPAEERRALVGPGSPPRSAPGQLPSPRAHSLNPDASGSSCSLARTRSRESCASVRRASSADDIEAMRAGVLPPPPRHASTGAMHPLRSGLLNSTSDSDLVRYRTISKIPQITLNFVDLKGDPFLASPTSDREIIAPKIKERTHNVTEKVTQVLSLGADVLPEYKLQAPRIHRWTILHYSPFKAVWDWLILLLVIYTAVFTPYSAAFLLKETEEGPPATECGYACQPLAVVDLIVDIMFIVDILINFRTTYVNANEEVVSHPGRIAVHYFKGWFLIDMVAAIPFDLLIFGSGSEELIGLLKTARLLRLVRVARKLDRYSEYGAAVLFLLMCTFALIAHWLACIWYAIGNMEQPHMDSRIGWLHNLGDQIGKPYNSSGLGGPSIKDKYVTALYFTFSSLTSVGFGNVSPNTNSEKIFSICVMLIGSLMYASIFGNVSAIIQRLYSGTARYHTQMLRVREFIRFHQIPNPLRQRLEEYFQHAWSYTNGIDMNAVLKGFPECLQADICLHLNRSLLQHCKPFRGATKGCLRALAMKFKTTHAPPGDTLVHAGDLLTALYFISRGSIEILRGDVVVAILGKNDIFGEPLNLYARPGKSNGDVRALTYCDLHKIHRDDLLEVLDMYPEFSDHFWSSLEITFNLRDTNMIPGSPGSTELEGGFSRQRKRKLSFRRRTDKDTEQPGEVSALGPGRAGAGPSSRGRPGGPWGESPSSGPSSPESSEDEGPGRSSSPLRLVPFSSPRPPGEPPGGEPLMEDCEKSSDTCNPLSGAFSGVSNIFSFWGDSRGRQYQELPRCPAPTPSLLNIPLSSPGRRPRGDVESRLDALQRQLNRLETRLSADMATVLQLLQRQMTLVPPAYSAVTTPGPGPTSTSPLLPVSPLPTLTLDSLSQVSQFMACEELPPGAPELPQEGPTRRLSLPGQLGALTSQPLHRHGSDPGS

This test addresses Voltage-gated inwardly rectifying potassium channel KCNH2 (Homo sapiens) (UniProt Q12809). As to the kind of experiment: qHTS for Inhibitors of KCHN2 3.1: Wildtype qHTS. As to conditions: U2OS, BacMam KCNH2, thallium flux FluxOr; at 1.84 µM; stronger effect = lower value. The method, boiled down: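 U2OS cells were transduced with wild-type KCNH2 virus (2.03 x 10^8 / mL) for 4 h at room temperature, then cultured overnight at 37 C. Thallium flux was read with FluxOr dye. Rate constants were normalized to DMSO controls.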
(qHTS replaces the single test concentration by a dilution series.)
On to `COC(=O)C[C@H]1C[C@@H]2c3cc(NC(=O)Nc4ccccc4)ccc3O[C@@H]2[C@@H](CO)O1`, for which the activity change is -0.954%.

As for `Cc1cccc2sc(N(CCCN(C)C)C(=O)CCS(=O)(=O)c3ccccc3)nc12`, the activity change is 3.42%.

Consider `C#CCN(C[C@@H]1[C@@H](OC(=O)NC2CC2)[C@@H](OC(=O)NC2CC2)Cn2c(=O)ccc(=O)n21)S(=O)(=O)c1ccc(C)cc1`, for which the activity change was 2.34%.

In the case of `Cc1ccc(NC(=O)CSc2nnc(-c3cnccn3)n2Cc2ccco2)cc1C`, the activity change is 8.19%.

For the compound `Cc1ccc(NC(=O)c2ccco2)cc1`, the activity change was -2.95%.

`COc1ccc(C(=O)NC2CC2)cc1OC1CCN(Cc2ccc(SC)cc2)CC1`: the activity change is -117% (active).

As to `Cc1cn([C@H]2C[C@H](O)[C@@H](CNC(=O)[C@H](N)Cc3cccnc3)O2)c(=O)[nH]c1=O`, the activity change is -1.56%.

For `O=C(c1ccc(Cl)c([N+](=O)[O-])c1)N1CCN(c2ccccc2)CC1`, the activity change was 9.59%.

In the case of `Cc1nn(-c2ccccc2)c2c1C(=O)NC(=O)C(C)(C)C2`, the activity change was -0.0713%.

As to `CN(CC(=O)Nc1ccc(F)cc1)C(=O)c1ccc(-c2ccc(Cl)cc2)o1`, the activity change is -18.6%.

Turning to `COc1cc(-c2nnc(NC(=O)CS(=O)(=O)c3ccc(Cl)cc3)o2)cc(OC)c1OC`, the activity change was -3.22%.

Turning to `Cc1cccc(C)c1OCC(O)CN1CCCCC1` (stereo not drawn), the activity change was -71.1% (active).

Take `N#Cc1ccc(CN2CCN(CC(=O)Nc3ccccc3C(=O)NC3CC3)CC2)cc1`: the activity change was -89.2% (active).

On to `O=C1CN(C(=O)COc2c(Cl)cccc2Cl)c2ccccc2N1`, for which the activity change was -143% (active).

In the case of `COc1ccc(C[C@H]2CN3C(=NC[C@H]3C)N2CCNC(=O)CCC2CCCCC2)cc1`, the activity change is -97.2% (active).

Consider `CCN(CC)CCN(C(=O)c1ccc2c(c1)CCCC2)c1nc2c(OC)cccc2s1`, for which the activity change was -10.1%.

`COc1cccc(CC2(CO)CCCN(Cc3nc(-c4cccs4)oc3C)C2)c1` (stereo not drawn): the activity change was -11.7%.

As to `C[C@@H]1Cn2cnc(C(=O)Nc3ccc(CNC(=O)OC(C)(C)C)cc3)c2C(=O)N1`, the activity change is 1.51%.

As for `COCCCNc1nc2c(-c3cccc(C(F)(F)F)c3)nnn2c2ccccc12`, the activity change is -4.14%.

`C[C@@H]1CN([C@H](C)CO)C(=O)CCCn2cc(nn2)CO[C@H]1CN(C)S(=O)(=O)c1ccc(Oc2ccccc2)nc1`: the activity change was 10.5%.

On to `c1ccc(CCc2ccccn2)cc1`, for which the activity change was 15.2%.

For the compound `CN(C)C1=NC[C@H](Cc2ccccc2)N1CCc1ccc(F)cc1`, the activity change is -88.4% (active).

As for `O=C(OCC(=O)N1CCCCCC1)c1cccc(Cl)c1Cl`, the activity change is 0.263%.

`C[C@H]1CCC(=O)N([C@H](CSc2ccccc2)Cc2ccccc2)CC1`: the activity change was 9.67%.

`Cc1ccc(S(=O)(=O)N(C)C)cc1NC(=O)/C=C/c1cccs1`: the activity change was -0.908%.

Regarding `COc1cc2[nH]c(=O)n(Cc3ccc(C(=O)NC4CCN(Cc5ccccc5)CC4)cc3)c(=O)c2cc1OC`, the activity change is -9.69%.

Turning to `CC1(C)NC(=O)N(CC(=O)Nc2ccc(-c3ccccc3)cc2)C1=O`, the activity change is -12.6%.

`CC(C)CC(=O)NC(=S)NCc1ccccc1`: the activity change is -84.2% (active).

For the compound `CC(C)N=C1CCCC1C(=S)SSC(=S)C1CCCC1=NC(C)C` (stereo not drawn), the activity change was -26.8%.

Take `COc1ccc(C(=O)NCCn2nc(C)cc2C)cc1OC1CCN(C(C)=O)CC1`: the activity change was 3.09%.

For `CC1(C)CC(=O)C=C(c2ccccc2CO)C1=O`, the activity change is 2.31%.

`Cn1c(CCN2CCN(c3ccccn3)CC2)nc2cc(NS(=O)(=O)c3ccc(F)cc3)ccc21`: the activity change is -20.6%.

Consider `Cc1cc(NC(=O)[C@H](C)NC(=O)c2ccco2)ccc1Br`, for which the activity change was -4.82%.

Consider `CCc1cccc(CC)c1N1C(=O)CC(Sc2ccccc2N)C1=O` (stereo not drawn), for which the activity change was -0.824%.

As for `CCc1cc(C(=O)c2ccc(OC)cc2)c(NC(=O)CN2CCN(C)CC2)s1`, the activity change was -79.3% (active).

`COc1cccc(OC)c1C(=O)Nc1c(C(=O)N2CCN(c3ccccn3)CC2)oc2ccccc12`: the activity change is 3.21%.

Take `Cc1ccccc1C#CC1=CC(=O)CC(C)(C)C1`: the activity change is 11%.

With `CCCc1c(C)nc2scc(-c3ccc(Cl)cc3)n2c1=O`, the activity change is -21.6%.

In the case of `CCCCN1C(=O)C(CC(=O)NCc2cccs2)CC(C(=O)N2CCOCC2)=C1C` (stereo not drawn), the activity change was -2.88%.

`CCCS(=O)(=O)N1CCC(CCOc2ccccc2)(C(=O)OCC)CC1`: the activity change is 9.17%.

As for `COc1ccccc1C(=O)NC(=S)Nc1ccc(N2CCOCC2)cc1`, the activity change is -8.97%.

On to `Cc1cc(NC(=O)c2ccco2)c(=O)n(Cc2c(F)cccc2Cl)c1`, for which the activity change is -11.4%.

For `Cc1cccc(C(=O)NC2CCN(CC(=O)Nc3cccc(Cl)c3)CC2)c1`, the activity change is 47.4%.
